{"source": "PubChem BioAssay AID2561", "about": "(National Center for Advancing Translational Sciences (NCATS), 2010)", "note": "Results filed as inconclusive are left out. Where a call stands in place of a potency, no number is given. Activity calls are given as the source filed them. Calls come from the whole dose curve; as a rule, active = well fitted inhibition curve with a large enough effect; inconclusive = small, poorly fitted or top-dose-only effect, or effect the other way; inactive = flat fitted curve, though single readings scatter. Potency is the fitted concentration of half-maximal effect.", "data": [{"target": "Pyruvate kinase (Leishmania mexicana) (UniProt Q27686)", "sequence (Q27686 whole entry, looked up)": "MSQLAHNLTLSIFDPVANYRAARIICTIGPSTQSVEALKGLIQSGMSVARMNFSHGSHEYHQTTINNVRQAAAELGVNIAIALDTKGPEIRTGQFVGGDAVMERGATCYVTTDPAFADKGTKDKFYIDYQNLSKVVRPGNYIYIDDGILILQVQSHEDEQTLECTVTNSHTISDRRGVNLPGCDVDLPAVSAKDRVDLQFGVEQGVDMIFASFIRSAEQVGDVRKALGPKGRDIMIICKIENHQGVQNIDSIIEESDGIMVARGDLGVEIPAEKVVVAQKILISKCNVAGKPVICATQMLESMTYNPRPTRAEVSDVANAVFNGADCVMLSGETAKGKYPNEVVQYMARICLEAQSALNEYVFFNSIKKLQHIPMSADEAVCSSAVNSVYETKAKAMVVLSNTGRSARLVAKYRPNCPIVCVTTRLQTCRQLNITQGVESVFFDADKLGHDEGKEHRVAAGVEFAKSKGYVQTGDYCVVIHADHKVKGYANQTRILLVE", "experiment": "Confirmation Assay for Inhibitors of Leishmania Mexicana Pyruvate Kinase (LmPK): for Probe SAR", "settings": "purified LmPK, ATP generation, Kinase-Glo luminescence; series mostly up to 57.5 µM", "text": "NIH Chemical Genomics Center [NCGC] Malcolm Walkinshaw, Hugh Morgan, Linda Gilmore University of Edinburgh, UK MLPCN Grant: 1 R03 MH085697-01 NCGC Assay Overview: Pyruvate kinase (L. Mexicana) (LmPK) enzyme was supplied as a highly purified (>95% pure) sulphate-free preparation from University of Edinburgh, UK and assayed for its ability to generate ATP from ADP using phosphoenolpyruvate (PEP) as a substrate. ATP generation was detected in a coupled reaction by luciferase-mediated luminescence, an ATP-dependent process. Pyruvate kinase substrates, PEP and ADP, were present in the assay at Km and approximately 10-fold below Km respectively. The enzyme was assayed at an intermediate level of activity to screen for both inhibitors and activators.\nNCGC Assay Protocol Summary: Three uL of enzyme mix (kept on ice) in assay buffer (50 mM Imidazole pH7.2, 50 mM KCl, 7 mM MgCl2, 0.01% Tween 20, 0.05% BSA) containing PEP (0.5 mM final concentration) and LmPK (0.1 nM final concentration) was dispensed into white solid bottom 1,536 well microtiter plates. 23 nL of compound were delivered by a pin tool and 1 uL of ADP mix in assay buffer (r.t; 0.1 mM final ADP concentration) was added. Plates were incubated at room temperature for 1 hour. Two uL of detection mix (Kinase-Glo, Promega; at 4 degree Celsius protected from light) was added and luminescence read by a ViewLux (Perkin Elmer) at 1 second exposure/plate. Data were normalized to the uninhibited and AC100 inhibition (no enzyme). To monitor activation, the first column contained a five-fold concentration of LmPK (0.5 nM).", "values": [{"compound": "Cc1ccc(NS(=O)(=O)c2cc3c(cc2-c2ccccc2)NC(=O)CO3)cc1C", "Potency": "inactive"}, {"compound": "O=C1CCc2cc(S(=O)(=O)Nc3ccc4c(c3)OCCO4)ccc2N1", "Potency": "inactive"}, {"compound": "CC(=O)N1CCc2cc(S(=O)(=O)Nc3ccc(C)c(C)c3)ccc21", "Potency": "inactive"}, {"compound": "N#Cc1cccnc1SC1=NS(=O)(=O)c2ccccc21", "Potency": "16.3 µM (active)"}, {"compound": "Cc1ccn2c(NCc3ccco3)c(-c3ccccc3)nc2c1", "Potency": "inactive"}, {"compound": "COc1ccc(-c2nc3ccccn3c2Nc2ccccc2C)cc1", "Potency": "inactive"}, {"compound": "O=S1(=O)N=C(Oc2ccc(-c3ccccc3)cc2)c2ccccc21", "Potency": "4.11 µM (active)"}, {"compound": "O=C1NS(=O)(=O)C(c2ccccc2)C1c1ccccc1", "note": "(stereo not given)", "Potency": "inactive"}, {"compound": "COc1ccc(O)cc1", "Potency": "inactive"}, {"compound": "Cc1cc(N2C(=O)c3ccccc3C2=O)n[nH]1", "Potency": "inactive"}, {"compound": "O=C1CCc2cc(S(=O)(=O)Nc3cccc(C(F)(F)F)c3)ccc2N1", "Potency": "inactive"}, {"compound": "Cc1ccc(NS(=O)(=O)c2cc3c(cc2Br)NC(=O)CO3)cc1C", "Potency": "inactive"}, {"compound": "Cc1scc2c1C(=O)NS2(=O)=O", "Potency": "inactive"}, {"compound": "COc1ccc(OC2=NS(=O)(=O)c3ccccc32)cc1", "Potency": "4.31 µM (active)"}, {"compound": "Cc1ccc(N2C(=O)c3ccccc3C2=O)c(C)c1", "Potency": "inactive"}, {"compound": "O=C1NS(=O)(=O)c2cc(Br)ccc21", "Potency": "inactive"}, {"compound": "CN(C)c1cccc(S(=O)(=O)N2CCN(S(=O)(=O)c3ccc4c(c3)OCCO4)CC2)c1", "Potency": "inactive"}, {"compound": "COc1cccc(Cn2ncc3c4sc(S(C)=O)cc4n(C)c3c2=O)c1", "note": "(stereo not given)", "Potency": "inactive"}, {"compound": "Cc1ccc(NS(=O)(=O)c2ccc3c(c2)oc(=O)n3C)cc1C", "Potency": "inactive"}, {"compound": "Nc1ccccc1OC1=NS(=O)(=O)c2ccccc21", "Potency": "inactive"}, {"compound": "O=S1(=O)N=C(Sc2ccc3c(c2)OCCO3)c2ccccc21", "Potency": "3.66 µM (active)"}, {"compound": "Cc1ccc(OC2=NS(=O)(=O)c3ccccc32)cc1", "Potency": "12.5 µM (active)"}, {"compound": "Cc1ccc2nc(-c3ccc(C)o3)c(NC3CCCC3)n2c1", "Potency": "inactive"}, {"compound": "O=C1c2ccccc2C(=O)N1c1cccc2ncccc12", "Potency": "inactive"}, {"compound": "Cc1ccc(-c2nc3ccccn3c2Nc2ccc(F)cc2)o1", "Potency": "inactive"}, {"compound": "O=C1c2ccccc2C(=O)N1c1cccc2cccnc12", "Potency": "inactive"}, {"compound": "Cc1cccc(OC2=NS(=O)(=O)c3ccccc32)c1", "Potency": "7.02 µM (active)"}, {"compound": "O=C1NS(=O)(=O)c2cc(Cl)ccc21", "Potency": "inactive"}, {"compound": "O=C1c2ccccc2C(=O)C1c1nccc2ccccc12", "Potency": "18.3 µM (active)"}, {"compound": "Cc1ccc(Nc2c(-c3ccc(C)s3)nc3ccccn23)cc1", "Potency": "inactive"}, {"compound": "O=C1c2ccccc2C(=O)N1C1CCCCC1", "Potency": "inactive"}, {"compound": "O=C1c2ccccc2C(=O)N1c1ncccc1O", "Potency": "inactive"}, {"compound": "O=S1(=O)N=C(Oc2cccc(Br)c2)c2ccccc21", "Potency": "3.66 µM (active)"}, {"compound": "Nc1ccc2c(c1)S(=O)(=O)NC2=O", "Potency": "inactive"}, {"compound": "O=C1CCc2cc(S(=O)(=O)Nc3ccncc3)ccc2N1", "Potency": "inactive"}, {"compound": "Cc1ccc2nc(-c3ccc(C)o3)c(Nc3ccc(Cl)cc3)n2c1", "Potency": "inactive"}, {"compound": "Cc1ccc(Nc2c(-c3ccc(C)o3)nc3cccc(C)n23)cc1", "Potency": "inactive"}, {"compound": "CN=c1nc(-c2ccccc2)n(-c2ccccc2)s1", "Potency": "inactive"}, {"compound": "O=C1c2ccc3ccccc3c2C(=O)C1c1cc(=O)c2ccccc2[nH]1", "note": "(stereo not given)", "Potency": "inactive"}, {"compound": "O=S1(=O)N=C(Oc2ccccc2)c2ccccc21", "Potency": "8.01 µM (active)"}]}]}
